Bioassay records from PubChem BioAssay.
The list is not random: actives were taken first. Their share in the collection is about 3.3%.
SARS PLP yeast – SARS-CoV PLP inhibition in yeast | Potency, µM (doses to about 32.9 µM), most hits filed as activators | S. cerevisiae expressing SARS-CoV PLpro, growth rescue | 0.19% of 330,000 active; calls by dose curve; note: nearly all actives have a fitted effect of over 55% in size
Sm TGR block – inhibitors of Schistosoma mansoni thioredoxin glutathione reductase; Q962Y6; Potency, µM (highest dose often 114 µM), most hits filed as inhibitors; 3% of 360,000 active; AID 485364; purified TGR, DTNB reduction, TNB absorbance 405 nm; note: nearly all actives have a fitted effect of over 60% in size
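First, TGR (20 nM dispensed) and NADPH were mixed with compound. Second, a 15 min room-temperature incubation followed. Third, further NADPH and then DTNB were added to start the reaction. Finally, TNB absorbance was monitored kinetically.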
Tb PYK inh – T. brucei pyruvate kinase inhibition | Potency, µM (titrated, usually from 76.8 µM), hits mostly inhibitors | AID 624173 | TbPYK enzyme, Kinase-Glo Plus ATP luminescence, 45 min | Q57TT1 | 0.12% of 410,000 active; note: nearly all actives have a fitted effect of over 50% in size
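T. brucei PYK with substrate was exposed to pin-transferred compounds across a concentration series, then started with 130 uM ADP (final). After 45 min at room temperature, Kinase-Glo Plus luminescence was read, normalized and curve-fitted.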
RE007 growth inh – less growth of the S. pombe RE007 Vpr strain; 0.21% of 360,000 active; Potency, µM (series often up to 92.2 µM), actives largely listed as inhibitors; S. pombe RE007 Vpr strain, BacTiter-Glo ATP luminescence, 24 h; active = well fitted falling curve with a large enough effect; inconclusive = small, poorly fitted or top-dose-only effect; inactive = no such curve, though single readings can be large or run the other way; note: nearly all actives have a fitted effect of over 50% in size
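Fission yeast RE007 carrying one integrated HIV-1 vpr copy, seeded at OD 0.01 in PMG+AL medium with 23 nL pinned compound. Grown 24 h at 30 degrees; viability read by BacTiter-Glo luminescence after 5 min.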
NS1 inh – inhibitors of influenza NS1 protein function. Potency, µM (top dose mostly 46.1 µM). 0.4% of 270,000 active. AID 2326; calls by dose curve; note: actives are rising curves; nearly all actives have a fitted effect of over 50% in size
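Compounds were scored for reversing the slow growth caused by influenza A NS1 in S. cerevisiae, measured by optical density at 600 nm. Assay medium contained 2% galactose at pH 6.0; NS1-free yeast of the same strain were the positive control.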
LmPK inh – LmPK (Leishmania mexicana) enzyme inhibition. Q27686. purified LmPK, Kinase-Glo ATP luminescence, 1 h. Potency, µM (top dose mostly 57.5 µM), actives largely listed as inhibitors. 0.37% of 290,000 active
Target sequence (Q27686 whole entry, looked up): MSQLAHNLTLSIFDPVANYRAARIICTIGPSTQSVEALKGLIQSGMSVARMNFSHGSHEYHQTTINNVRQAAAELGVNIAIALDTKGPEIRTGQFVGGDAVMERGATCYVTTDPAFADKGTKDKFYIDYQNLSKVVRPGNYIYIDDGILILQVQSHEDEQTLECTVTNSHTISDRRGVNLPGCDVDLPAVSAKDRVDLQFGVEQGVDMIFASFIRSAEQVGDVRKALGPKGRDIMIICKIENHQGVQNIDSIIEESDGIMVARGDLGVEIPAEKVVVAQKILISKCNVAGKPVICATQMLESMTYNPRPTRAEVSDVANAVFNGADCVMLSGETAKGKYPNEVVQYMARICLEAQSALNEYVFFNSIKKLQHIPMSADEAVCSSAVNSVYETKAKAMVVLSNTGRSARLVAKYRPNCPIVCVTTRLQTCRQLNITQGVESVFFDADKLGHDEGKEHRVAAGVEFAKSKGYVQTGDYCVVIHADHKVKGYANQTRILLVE
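0.1 nM LmPK, 0.5 mM PEP, 0.1 mM ADP; 50 mM imidazole pH 7.2, 7 mM MgCl2, 50 mM KCl; 1 h RT. Kinase-Glo luminescence readout, normalized to no-enzyme (full inhibition) and uninhibited wells.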
Each line names hits and unclear results; the compound was inactive in the other large screens. Unless noted, calls come from the whole dose curve; as a rule, active = well fitted curve in the direction sought with a large enough effect; inconclusive = small, poorly fitted or top-dose-only effect, or another doubt; inactive = no such curve, though single readings can be large; an effect the other way counts as inactive or inconclusive.

Cc1ccc(S(=O)(=O)c2nc(-c3cccs3)oc2SC(C)C)cc1	none (no result: SARS PLP yeast, RE007 growth inh, NS1 inh, LmPK inh)
COc1ccc(S(=O)(=O)n2nc(OC(=O)c3ccncc3)cc2N)cc1	Sm TGR block 5µM
C#CCOCCOCCOCCNc1nc(N2CCN(C(=O)CCCCCCCCCCNC(=O)Cn3cc(CCCCCN)nn3)CC2)nc(N2CCN(C(=O)CCCCCCCCCCNC(=O)[C@H](CO)n3cc(CCCCCN)nn3)CC2)n1	Sm TGR block 40µM (no result: NS1 inh, LmPK inh)
O=C(Nc1ccc(Cl)cc1)C(Cl)C(=O)c1ccccc1 (stereo unspecified)	Sm TGR block inconclusive, Tb PYK inh inconclusive, RE007 growth inh 11µM
O=C(C[n+]1cn(C(F)F)c2ccccc21)c1ccc(Br)cc1	Sm TGR block 4µM
COc1cccc(C2=NC(C)(C)NC(c3ccccc3O)C2)c1 (stereo unspecified)	RE007 growth inh inconclusive
COc1ccc(C(=O)NC(=S)Nc2ccc(S(=O)(=O)Nc3cc(OC)nc(OC)n3)cc2)cc1	Sm TGR block 14µM
COc1ccc(NC(=O)CC2Sc3ncnn3C2=O)cc1 (stereo unspecified)	Sm TGR block 0.63µM, RE007 growth inh inconclusive
COc1ccc(-c2nnc(SCC(=O)Nc3cc(OC)ccc3OC)nc2-c2ccc(OC)cc2)cc1	none (no result: SARS PLP yeast, RE007 growth inh, NS1 inh, LmPK inh)
CC(=O)Oc1cccc(N2C(=O)C3C4C=CC(CC4)C3C2=O)c1 (stereo unspecified)	Sm TGR block 45µM
O=C(CSc1nnc(-c2ccncc2)n1Cc1ccco1)Nc1ccccc1Cl	none
O=c1c(O)cccc2cc(O)c(O)c(O)c12	Sm TGR block 8.91µM, RE007 growth inh inconclusive
Cc1ccc(/C=C2/C(=O)ON=C2c2ccccc2)o1	Sm TGR block 5µM, Tb PYK inh inconclusive
O=c1c(-c2cccs2)nc2cnc(Oc3cccc(Cl)c3)nc2n1C[C@H]1CCCO1	none (no result: SARS PLP yeast, Sm TGR block, RE007 growth inh, NS1 inh, LmPK inh)
COC(=O)c1ccccc1NC(=O)/C=C/C(=O)O	SARS PLP yeast inconclusive (no result: RE007 growth inh)
CCC(=O)Nc1cc(NC(=O)CSc2ncc(-c3ccc(F)cc3)n2Cc2ccco2)ccc1C	Sm TGR block 45µM
CCC(=O)NCc1ccc2[nH]c(C)cc2c1	Sm TGR block 28µM (no result: NS1 inh)
C#CCOCCOCCOCCNc1nc(N2CCN(C(=O)CCCCCCCCCCNC(=O)Cn3cc(CCCCCN)nn3)CC2)nc(N2CCN(C(=O)CCCCCCCCCCNC(=O)[C@H]([C@@H](C)CC)n3cc(CCCCCN)nn3)CC2)n1	Sm TGR block 45µM (no result: NS1 inh, LmPK inh)
COc1ccccc1C(=O)NCc1nc2cccnc2n1Cc1ccc(F)cc1	none (no result: SARS PLP yeast, RE007 growth inh, NS1 inh, LmPK inh)
Cc1cccc(/N=C/c2c(O)ccc3oc4c(c23)CCCC4)n1	none
CCOc1ccccc1NC(=O)c1cc2cc(C)ccc2n1C	none (no result: SARS PLP yeast, RE007 growth inh, NS1 inh, LmPK inh)
O=C(O)/C=C/C(=O)NCc1ccccc1	Sm TGR block 50.1µM
CCCCC1=CC2=C(c3ccco3)C(=O)C(C)(OC(=O)c3ccc(OC)cc3)C(=O)C2=CN1CC(C)C (stereo unspecified)	Sm TGR block 14µM
COc1ccc(-c2nc(-c3ccncc3)no2)cc1	none
O=C(N/N=C/c1ccco1)c1cccc(N2Cc3ccccc3C2)c1	Sm TGR block 3.5µM
NC(=S)Nn1c(CCC(=O)O)ccc1-c1ccccc1	none
CCCOC(=O)[C@@H]1[C@@H](C(=O)O)[C@H]2CC[C@@H]1O2	none (no result: SARS PLP yeast, Sm TGR block, Tb PYK inh, RE007 growth inh, LmPK inh)
NC(=O)c1c(NC(=O)CSc2nnc(-c3ccco3)n2-c2ccccc2)sc2c1CCC2	Sm TGR block 22.4µM, NS1 inh 1.41µM
N#Cc1c(NC(=O)CSc2nnc(-c3ccco3)n2-c2ccccc2)sc2c1CCC2	Sm TGR block 56.2µM
Cc1ccc(NC(=O)c2ccc(-n3cccn3)c([N+](=O)[O-])c2)cc1C	Sm TGR block 11.2µM
CN(Cc1cccnc1)Cc1cn(C)nc1-c1cccc(Cl)c1	none
Cc1cc(Br)ccc1NC(=O)c1sc2nc3n(c(=O)c2c1C)CCCC3	Sm TGR block 22µM (no result: SARS PLP yeast, RE007 growth inh, NS1 inh, LmPK inh)
CCCn1cnc2c(c1=O)c1nc3ccccc3nc1n2Cc1ccccc1OC	none (no result: Tb PYK inh, RE007 growth inh)
CCOc1cc2[nH]c(=O)n(CC3CCC(C(=O)NCCC(C)C)CC3)c(=O)c2cc1OCC (stereo unspecified)	none (no result: SARS PLP yeast, Sm TGR block, LmPK inh)
CCOC(=O)C1CCN(c2nc3c(S(=O)(=O)c4ccccc4)nnn3c3ccc(Cl)cc23)CC1	none (no result: SARS PLP yeast, RE007 growth inh, NS1 inh, LmPK inh)
COc1cccc(N2CCN(Cc3ccco3)CC2)c1	none
Cc1ccc(N2C(=O)c3ccccc3C2Nc2ccccc2F)nc1 (stereo unspecified)	none
